GDH-TPI counter-1 = counter-screen for M. tuberculosis FBA inhibitors: GDH-TPI coupled enzymes; GDH-TPI coupled enzyme counterscreen, NADH absorbance; inhibition, % at 4.8 µM; 360,000 compounds, 1.2% hits;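 further: 0% = DMSO wells and 100% = wells lacking the enzyme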
CCHF vOTU inh = CCHFV vOTU protease inhibition. Pep-AMC fluorescence. inhibition, % at 11.5 µM. 370,000 compounds, 0.55% hits. AID 651958; further: 0% = vehicle wells with enzyme and 100% = no enzyme wells
RecA splice inh = blocks M. tuberculosis RecA intein splicing; P9WHJ3; cell-free RecA intein splicing, fluorescence; inhibition, % (concentration not given with the values); 290,000 compounds, 0.75% hits; in the data active means inhibition above about 30%;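 further: 0% = vehicle wells and 100% = reference inhibitor control wells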
Target sequence (P9WHJ3 whole entry, looked up, canonical isoform): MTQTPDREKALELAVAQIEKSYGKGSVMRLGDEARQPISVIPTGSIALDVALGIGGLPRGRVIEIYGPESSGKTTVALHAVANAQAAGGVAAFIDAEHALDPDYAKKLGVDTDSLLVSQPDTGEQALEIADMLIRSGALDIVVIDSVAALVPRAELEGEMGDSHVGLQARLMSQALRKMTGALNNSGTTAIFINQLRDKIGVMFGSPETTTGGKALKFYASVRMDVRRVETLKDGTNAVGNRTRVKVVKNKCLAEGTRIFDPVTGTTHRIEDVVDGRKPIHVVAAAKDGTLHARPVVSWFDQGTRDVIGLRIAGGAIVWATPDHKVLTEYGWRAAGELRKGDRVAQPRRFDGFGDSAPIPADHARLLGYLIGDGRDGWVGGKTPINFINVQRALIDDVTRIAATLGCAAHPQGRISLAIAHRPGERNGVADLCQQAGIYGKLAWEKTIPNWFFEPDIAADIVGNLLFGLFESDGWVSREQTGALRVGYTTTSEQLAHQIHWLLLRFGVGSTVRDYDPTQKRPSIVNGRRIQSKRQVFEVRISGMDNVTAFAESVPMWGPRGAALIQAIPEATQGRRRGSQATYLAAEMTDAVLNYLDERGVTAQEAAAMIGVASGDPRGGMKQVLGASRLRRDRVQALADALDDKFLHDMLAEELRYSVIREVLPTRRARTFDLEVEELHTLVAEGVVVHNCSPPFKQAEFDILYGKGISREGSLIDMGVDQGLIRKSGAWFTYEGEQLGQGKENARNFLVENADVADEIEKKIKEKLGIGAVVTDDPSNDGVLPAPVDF
Mtb FBA inh = Mtb fructose-bisphosphate aldolase inhibition; P9WQA3; purified M. tuberculosis FBA, fluorescence read-out; inhibition, % at 1 µM; 360,000 compounds, 2.3% hits; AID 588726; in the data active means inhibition above about 27%;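 further: 0% = vehicle and 100% = reference inhibitor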
Mtb FBA confirm = Mtb FBA inhibition, confirmed; shares compounds with Mtb FBA inh; purified M. tuberculosis FBA, fluorescence read-out; inhibition, % at 1 µM; 5,600 compounds, 78% hits; AID 651616; in the data active means inhibition above about 27%;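 further: 0% = vehicle wells and 100% = reference inhibitor wells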
GDH-TPI counter-2 = GDH-TPI inhibition counter-screen for FBA inhibitors | GDH-TPI coupled enzyme counterscreen, fluorescence | inhibition, % at 1 µM | 5,600 compounds, 81% hits | shares compounds with Mtb FBA inh | AID 652141; in the data active means inhibition above about 10%
Numbers without * were called inactive; i = inactive; / = no result given; + = active, no number. In the library only some 4.2% were active in any assay of this set; here they are far more common. Unless noted, no stated cut-off is given here; in the data, active means inhibition above about 30%; inactive means the rest.

SMILES	GDH-TPI counter-1	CCHF vOTU inh	RecA splice inh	Mtb FBA inh	Mtb FBA confirm	GDH-TPI counter-2
COc1cccc(CNC(=O)COC(=O)C2CCN(c3ccc(C(F)(F)F)cn3)CC2)c1	12	2	/	4	/	/
c1ccc(Nc2ccccc2)cc1	-4	-1	-1	2	/	/
Cc1c(OC(C)C(=O)NCCN2CCOCC2)ccc2c3c(c(=O)oc12)CCCC3 (centres undefined)	2	7	-1	34*	50*	38*
CCCn1c(=O)c(C(=O)NCCc2ccc(Cl)cc2)c(O)c2ccccc21	14	-8	3	-2	/	/
CN(CC(=O)Nc1ccc(F)cc1)C(=O)c1cc(-c2ccco2)nc2ccccc12	12	-114	3	30*	+	+
C/C=C(/C)C(=O)O[C@@H]1c2c(ccc3ccc(=O)oc23)OC(C)(C)[C@@H]1OC(=O)/C(C)=C\C	16	21	15	3	/	/
CCOC(=O)C1CCCN(c2oc(-c3ccc(F)cc3)nc2C#N)C1 (centres undefined)	3	-11	8	30*	+	197*
Cc1nnc(NC(=O)CCC(=O)N2CCN(S(=O)(=O)c3cc([N+](=O)[O-])ccc3C)CC2)s1	4	-8	/	4	/	/
COc1ccc(S(=O)(=O)N2CCN(C(=O)Cc3cccs3)CC2)cc1	0	-5	3	-1	/	/
O=[N+]([O-])c1ccc(Nc2c3ccccc3nc3ccccc23)cc1	10	-42	-7	51*	101*	84*
C/C(C=NNC(=O)CSc1nc2ccccc2n1Cc1ccccc1Cl)=C\c1ccccc1	/	7	/	/	/	/
CNC(=O)C(C#N)(Cc1cc(C(C)=O)ccc1OC)Cc1cc(C(C)=O)ccc1OC	4	-4	-1	37*	1	-4
CC(=O)C(Cc1ccccc1)NC(=O)COC(=O)c1cc(S(=O)(=O)N2CCOCC2)ccc1F (centres undefined)	-9	-4	/	2	/	/
C=CCN(C(=O)[C@@H](C1CC1)[C@@H](O)c1ccc2ccccc2c1)c1ccccc1	/	15	/	/	/	/
O=C(CSc1nc2ccccc2c(=O)[nH]1)Nc1ccc(C(=O)O)cc1	11	1	-3	6	/	/
CCOC(=O)[C@]12CCCC=C1N(CCc1ccc(OC)c(OC)c1)C(=O)[C@H](CC(=O)N1CCN(C(=O)C3CC3)CC1)C2	/	-1	/	/	/	/
Cc1nc(SCC(=O)N2CCN(c3ccccc3)CC2)c2oc3ccccc3c2n1	9	-5	2	31*	+	+
COC(=O)[C@]12C[C@H](CC(=O)NCC3CCCCC3)C(=O)N(Cc3cccc4ccccc34)C1=C[C@H](COCc1ccccc1)O[C@@H]2C	/	7	/	/	/	/
O=C(CSC1=NS(=O)(=O)c2ccccc2N1)Nc1cccc(F)c1	-4	20	-1	2	/	/
Cc1cccc(CN2C(=O)/C(=C\c3ccc(C(=O)NCCCN4CCN(C)CC4)cc3)Oc3ccccc32)c1	5	-23	-80	81*	10	-3
COc1cccc(/C=N/NC(=S)Nc2cccc(C(=O)O)c2)c1	15	3	/	3	/	/
COc1ccc(CCNC(=O)Nc2ccc3c(c2)c(=O)n(C)n3Cc2ccc(Cl)cc2)cc1OC	-2	-63	/	88*	29*	28*
COc1ccc(C(=O)OCC(=O)N2CCCC2=O)c(OC)c1	5	-11	1	3	/	/
O=C(CSc1cccs1)NCCc1ccccc1	6	3	1	2	/	/
CCOC(=O)c1nc2cc3n(c(C)c-2c1C)C(C)C(CC)=C3C (centres undefined)	2	-23	-7	34*	+	181*
SMILES	GDH-TPI counter-1	CCHF vOTU inh	RecA splice inh	Mtb FBA inh	Mtb FBA confirm	GDH-TPI counter-2
O=C(NCCO)/C(=C\c1ccc(Br)cc1)NC(=O)c1cccs1	10	-1	-1	0	/	/
CC1CCCCN1Cc1c(O)ccc2c(=O)c(-c3ccccc3)coc12 (centres undefined)	15	-78	-3	66*	77*	57*
COC(=O)[C@]12C[C@H](CC(=O)NCCCCc3ccccc3)C(=O)N(Cc3cccc4ccccc34)C1=C[C@H](COCc1ccccc1)O[C@@H]2C	/	5	/	/	/	/
Cn1cccc1CC(=O)NN=C/C=C\c1ccco1	/	21	/	/	/	/
O=C(COc1ccc2oc(-c3ccccc3)cc(=O)c2c1)NCc1ccco1	6	/	-3	30*	90*	69*
N#C/C(=C\c1ccc(O)c(O)c1)C(=O)N1CCCC1	7	3	-1	-9	/	/
Nc1cccc2nsnc12	-5	24	10	2	/	/
CCOC(=O)c1cc2c(s1)-c1c(C)cccc1OC2	17	-39	-14	82*	14	17*
CC1CC(C)CN(c2oc(-c3ccccc3F)nc2C#N)C1 (centres undefined)	10	-30	-3	60*	101*	78*
CCOC(=O)c1[nH]c2cc(OC)c(OC)cc2c1NC(=O)CCN1CCSCC1	20	-36	0	107*	126*	115*
COC(=O)c1oc2ccc(Cl)cc2c1N	15	-38	-1	67*	7	2
CCc1nc(C(N)=O)c2[nH]c(=O)n(-c3ccccc3F)c2n1	8	-46	0	105*	91*	74*
O=C(C1=NN[C@@H]2C(=O)N(c3cccc(F)c3)C(=O)[C@H]12)c1cnccn1	10	-12	3	2	/	/
CCOC(=O)c1[nH]c2ccc(F)cc2c1NC(=O)c1ccccc1C(=O)O	-2	-53	-6	59*	5	0
CC(=O)OC[C@@H]1CN(Cc2ccccc2)C[C@H](n2cnc3c(NC4CCCC4)ncnc32)O1	11	-2	/	-2	/	/
COc1ccc(OCCCC(=O)Nc2cc(Cl)ccc2-n2cncn2)cc1	4	-9	3	1	/	/
NS(=O)(=O)c1ccc(CNC(=O)c2cc(-c3cccs3)nc3ccccc23)cc1	12	-108	2	80*	1	2
CCCNC(=O)c1ccc(-c2nc3ccccc3s2)s1	32*	-46	-6	48*	100*	66*
Cc1c(C)c2c(OCC(=O)NCc3ccco3)cc3c(c2oc1=O)CCC(C)(C)O3	16	1	-2	34*	+	+
COc1ccc([C@H]2OC(=O)C[C@H]2C(=O)N2CCN(C(=O)C3CCCO3)CC2)cc1OC (some centres undefined)	/	2	/	/	/	/
COC(=O)C(Cc1ccc(O)cc1)NC(=O)CCOc1ccc(OC)cc1 (centres undefined)	1	-3	-1	-1	/	/
CCC(C(=O)NCc1ccccc1)n1c(CSCCOc2ccccc2)nc2ccccc21 (centres undefined)	/	3	/	/	/	/
Cc1onc(-c2ccccc2Cl)c1C(=O)Nc1nnc(-c2ccc(F)cc2)s1	19	3	5	16	/	/
O=C(NCCN1CCNC1=O)c1ccc2sc([C@@H]3O[C@H](CO)[C@H](O)[C@H](O)[C@H]3O)nc2c1	10	-5	/	-1	/	/
O=C(CN1CCCCC1)Nc1c2c(nc3ccccc13)N(c1ccccc1)CC2	3	-77	-4	80*	152*	125*
CCOC(=O)C1CCCN(C(=O)c2cc3c(=O)n4ccccc4nc3s2)C1 (centres undefined)	16	-59	-61	63*	10	-7
O=C(O)c1ccc(-c2ncc[nH]2)cc1	-2	-18	-3	49*	0	2
COc1ccccc1-c1nc(C#N)c(N2CCN(c3ccccc3)CC2)o1	3	-4	12	6	/	/
C=CCCC1(CCC)C(=O)/C(=C(\O)c2ccccc2)C(=O)C(CCC)=C1OC (centres undefined)	/	7	/	/	/	/

Screens from PubChem.
